In the supplement of paper PMC9492666:
Structures can show the parent of a compound that is named as a salt.
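Note: breast cancer cell viability read out with the CCK-8 kit after co-treatment of each compound with the ferroptosis inducer RSL3.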

Each compound was assayed on MDA-MB-231 (assay: relative cell viability, compound + RSL3, vs DMSO (fraction of DMSO control); higher = less growth inhibition). Conditions: 72 h.
With COc1ccc(CN2CCNCC2)c(OC)c1OC [Trimetazidine dihydrochloride] + COC(=O)c1ccc([C@H]2c3[nH]c4ccccc4c3C[C@H](C(=O)OC)N2C(=O)CCl)cc1 [RSL3] the relative cell viability was 0.607.
O=C(Oc1ccc([N+](=O)[O-])cc1)N1CCN(Cc2cccc(Oc3ccccc3)c2)CC1 + COC(=O)c1ccc([C@H]2c3[nH]c4ccccc4c3C[C@H](C(=O)OC)N2C(=O)CCl)cc1 [RSL3] gave a relative cell viability of 0.473.
NNC(=O)c1nn(Cc2ccc(Cl)cc2Cl)c2ccccc12 [Adjudin] + COC(=O)c1ccc([C@H]2c3[nH]c4ccccc4c3C[C@H](C(=O)OC)N2C(=O)CCl)cc1 [RSL3] was tested, and the relative cell viability was 0.45.
For Cc1cc(SCc2sc(-c3ccc(C(F)(F)F)c(F)c3)nc2C)ccc1OCC(=O)O + COC(=O)c1ccc([C@H]2c3[nH]c4ccccc4c3C[C@H](C(=O)OC)N2C(=O)CCl)cc1 [RSL3], the relative cell viability was 0.668.
Work on CCc1c(C(=O)C(N)=O)c2c(OCC(=O)O)cccc2n1Cc1ccccc1 [Varespladib] + COC(=O)c1ccc([C@H]2c3[nH]c4ccccc4c3C[C@H](C(=O)OC)N2C(=O)CCl)cc1 [RSL3] yielded a relative cell viability of 0.574.
CC(C)=CCC[C@](C)(O)[C@H]1CC[C@]2(C)[C@@H]1[C@H](O)C[C@@H]1[C@@]3(C)CC[C@H](O)C(C)(C)[C@@H]3[C@@H](O[C@@H]3O[C@H](CO)[C@@H](O)[C@H](O)[C@H]3O)C[C@]12C [Ginsenoside Rh1] + COC(=O)c1ccc([C@H]2c3[nH]c4ccccc4c3C[C@H](C(=O)OC)N2C(=O)CCl)cc1 [RSL3] gave a relative cell viability of 0.679.
With C/C=C/c1cc(OC)c(OC)cc1OC [alpha-Asarone] + COC(=O)c1ccc([C@H]2c3[nH]c4ccccc4c3C[C@H](C(=O)OC)N2C(=O)CCl)cc1 [RSL3] the relative cell viability was 0.541.
C[C@]12CC[C@@H](O)C[C@@H]1CC[C@@H]1[C@@H]2CC[C@]2(C)C(=O)CC[C@@H]12 [Androsterone] + COC(=O)c1ccc([C@H]2c3[nH]c4ccccc4c3C[C@H](C(=O)OC)N2C(=O)CCl)cc1 [RSL3] was tested, and the relative cell viability was 0.658.
Work on O=C(NCCN1CCC2(CC1)C(=O)NCN2c1ccccc1)c1ccc2ccccc2c1 + COC(=O)c1ccc([C@H]2c3[nH]c4ccccc4c3C[C@H](C(=O)OC)N2C(=O)CCl)cc1 [RSL3] yielded a relative cell viability of 0.51.
C[C@@]12C[C@@H](c3ccoc3)OC(=O)[C@@H]1CC[C@]1(C)[C@H]2[C@@H]2C=C[C@@]1(O)C(=O)O2 [Columbin] + COC(=O)c1ccc([C@H]2c3[nH]c4ccccc4c3C[C@H](C(=O)OC)N2C(=O)CCl)cc1 [RSL3] was tested, and the relative cell viability was 0.642.
Work on O=C(CBr)c1ccc(O)cc1 [PTP Inhibitor I] + COC(=O)c1ccc([C@H]2c3[nH]c4ccccc4c3C[C@H](C(=O)OC)N2C(=O)CCl)cc1 [RSL3] yielded a relative cell viability of 0.577.
C[C@@H]1C(=O)O[C@H]2[C@H](O)[C@@]34O[C@@H]5OC(=O)[C@H](O)[C@@]56[C@H](C(C)(C)C)[C@H](O)C(OC3=O)[C@]64[C@@]12O (stereo not given in full) [Ginkgolide C] + COC(=O)c1ccc([C@H]2c3[nH]c4ccccc4c3C[C@H](C(=O)OC)N2C(=O)CCl)cc1 [RSL3] showed a relative cell viability of 0.692.
O=C1C=CC[C@@H]2[C@H]3CCCN4CCC[C@@H](CN12)[C@@H]34 [Sophocarpine] + COC(=O)c1ccc([C@H]2c3[nH]c4ccccc4c3C[C@H](C(=O)OC)N2C(=O)CCl)cc1 [RSL3] gave a relative cell viability of 0.502.
With O=C(Oc1ccc([N+](=O)[O-])cc1)N1CCC(C(O)(c2ccc3c(c2)OCO3)c2ccc3c(c2)OCO3)CC1 + COC(=O)c1ccc([C@H]2c3[nH]c4ccccc4c3C[C@H](C(=O)OC)N2C(=O)CCl)cc1 [RSL3] the relative cell viability was 0.618.
CCC1=N[C@H]2C[C@@]3(C(=O)N(OC)c4ccccc43)[C@H]3CC1[C@@H]2CO3 [Humantenmine] + COC(=O)c1ccc([C@H]2c3[nH]c4ccccc4c3C[C@H](C(=O)OC)N2C(=O)CCl)cc1 [RSL3] showed a relative cell viability of 0.679.
